Assay outcomes: PubChem, The Scripps Research Institute Molecular Screening Center
pPAFAH inh – pPAFAH enzyme inhibitors, primary screen, biochemical, fluorescence polarization, human; actives 1.5% (n = 330,000); AID 463082, 2010; recombinant pPAFAH, FP-rhodamine probe fluorescence polarization; inhibition, % at 3.39 µM;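 active = inhibition above the mean inhibition across the screen plus 3 SD, cut at about 25% in these data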;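 note: inhibitors block binding of the rhodamine activity-based probe so polarization drops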
LYPLA2 inh – LYPLA2 inhibitors, primary screen, counter-screen for PME1 inhibitor project, biochemical, fluorescence polarization, FP-Rh probe ABPP; Acyl-protein thioesterase 2 (Homo sapiens), O95372; recombinant LYPLA2; inhibition, % at 5.9 µM; actives 0.38% (n = 320,000); AID 2177, 2009;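 active = inhibition above the screen-wide mean plus 3 SD, limit set per campaign, cut at about 26% in these data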
Target sequence (O95372 whole entry, looked up): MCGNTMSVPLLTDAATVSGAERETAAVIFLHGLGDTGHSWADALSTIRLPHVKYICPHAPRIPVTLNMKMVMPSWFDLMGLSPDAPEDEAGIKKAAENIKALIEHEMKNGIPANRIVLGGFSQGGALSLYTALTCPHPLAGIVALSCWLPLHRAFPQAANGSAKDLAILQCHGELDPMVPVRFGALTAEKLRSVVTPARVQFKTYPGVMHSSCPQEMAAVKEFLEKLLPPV
LYPLA1 inh – LYPLA1 inhibitors, primary screen, counter-screen for PME1 inhibitor project, biochemical, fluorescence polarization, FP-Rh probe ABPP | Acyl-protein thioesterase 1 (Homo sapiens), O75608 | recombinant LYPLA1 | inhibition, % at 5.9 µM | actives 0.16% (n = 320,000);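 active = inhibition above the mean of all tested compounds plus 3 SD, set per campaign, cut at about 14% in these data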;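 note: inhibitors block serine hydrolase probe labeling of LYPLA1 so polarization falls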
PAFAH1B3 inh – PAFAH1B3 enzyme inhibitors, primary screen, biochemical, fluorescence polarization, human; recombinant PAFAH1B3, FP-rhodamine probe; inhibition, % at 3.39 µM; actives 0.28% (n = 340,000); AID 492972, 2010;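 active = inhibition above the screen-wide average of all tested compounds plus 3 SD, cut at about 25% in these data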
Target sequence (Q15102 whole entry, looked up): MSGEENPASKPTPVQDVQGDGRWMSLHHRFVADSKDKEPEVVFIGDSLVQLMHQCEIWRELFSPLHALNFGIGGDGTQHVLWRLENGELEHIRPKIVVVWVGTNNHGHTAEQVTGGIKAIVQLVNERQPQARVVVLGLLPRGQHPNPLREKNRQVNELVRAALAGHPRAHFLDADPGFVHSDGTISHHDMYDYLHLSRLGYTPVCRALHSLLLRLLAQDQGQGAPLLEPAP
PAFAH2 inh – PAFAH2 enzyme inhibitors, primary screen, biochemical, fluorescence polarization, human; Platelet-activating factor acetylhydrolase 2, cytoplasmic (Homo sapiens), Q99487; recombinant PAFAH2, FP-rhodamine activity probe; inhibition, % at 3.39 µM; actives 0.99% (n = 340,000); AID 492956, 2010;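 active = inhibition above the mean over all tested compounds plus 3 SD, cut at about 30% in these data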;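 note: inhibitors block probe labeling of enzyme so polarization drops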
PAFAH1B2 FP inh – PAFAH1B2 enzyme inhibitors, primary screen, biochemical, fluorescence polarization, human; actives 1.2% (n = 340,000); inhibition, % at 3.39 µM; recombinant PAFAH1B2, FP-rhodamine activity probe;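 active = inhibition above the mean of all tested compounds plus 3 SD, cut at about 24% in these data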
PAFAH1B3 conf FP – PAFAH1B3 enzyme inhibitors, confirmation, biochemical, fluorescence polarization, human | shares compounds with PAFAH1B3 inh | recombinant PAFAH1B3, FP-Rh activity-based probe | inhibition, % at 3.39 µM | actives 30% (n = 390) | AID 493032, 2011;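 active = average inhibition over triplicate runs above the hit cutoff set in the earlier primary screen, cut at about 25% in these data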
A number is an active result; – = inactive; · = no result given; ! = repeats disagree. The list is not random: actives were taken first. Their share in the collection is about 2.9%.

SMILES	pPAFAH inh	LYPLA2 inh	LYPLA1 inh	PAFAH1B3 inh	PAFAH2 inh	PAFAH1B2 FP inh	PAFAH1B3 conf FP
COc1cc(NCCCCCCN)c2ncccc2c1OC	·	·	·	56.7	–	–	–
CCOC(=O)N1CCN(C(=S)Nc2ccccc2C)CC1	–	–	–	–	–	–	·
COc1ccccc1Cn1c(=S)[nH]c2cc(C(=O)NCCN(C)C)ccc2c1=O	–	–	–	–	–	–	·
CCc1ccc(NC2=CC(=O)C(=O)c3ccccc32)cc1	·	·	·	59	–	–	37
O=S(=O)(Nc1ncnc2sc3c(c12)CCC3)c1ccc(Cl)s1	–	–	–	–	–	–	·
O=C1C=C(Nc2ccccc2)c2ccccc2C1=O	·	·	·	62	–	–	30
CCOc1ccccc1-c1nc(-c2cc3ccccc3nc2OC)no1	–	–	–	–	–	–	·
O=C(CNC(=O)C1CCCCC1)OCC(=O)c1ccc(Cl)s1	–	–	–	–	–	–	·
COc1ccc(CC(=O)OCC(=O)Nc2ccc(Cl)c(S(=O)(=O)N(C)C)c2)cc1	–	–	–	–	–	–	·
CN=c1sc2c(n1C)C(=O)c1ccccc1C2=O	·	·	·	42	–	–	29
CCOc1cc(C(=O)OCC(=O)c2c(C)[nH]c3ccccc23)ccc1OCC(=O)N1CCOCC1	–	–	–	–	–	–	·
O=C(COC(=O)c1cc(-c2cccc3ccccc23)nc2ccccc12)NC1CCS(=O)(=O)C1 (stereo unspecified)	–	–	–	29	–	–	–
Cc1ccc(CSc2nnc(-c3cccs3)n2C)cc1	–	–	–	–	–	–	·
C[C@H](CO)N1C[C@H](C)[C@H](CN(C)S(=O)(=O)c2cccs2)Oc2ccc(NC(=O)Nc3ccc4c(c3)OCO4)cc2CC1=O	–	·	·	27.7	–	–	–
Cc1ccc(-n2c(C)cc(C(=O)NS(=O)(=O)c3ccc(C)cc3)c2C)cc1	–	–	–	52.5	–	–	35.9
Brc1ccc(-c2csc(Nc3nc(-c4ccc(Br)cc4)cs3)n2)cc1	–	–	–	34	–	–	–
Oc1c(Br)cc(Br)c2cccnc12	·	·	·	–	–	–	·
CC(C)(C)OC(=O)NCCCC[C@H](NC(=O)c1[nH]cnc1C(=O)N[C@@H](Cc1ccccc1)C(=O)OCc1ccccc1)C(=O)OC(C)(C)C	–	·	·	–	–	–	·
NS(=O)(=O)c1ccc(-c2ccc(/C=N/Nc3ccc(C(=O)O)cc3)o2)cc1	–	–	–	–	–	–	·
Cc1ccc(CNc2ccc(O)cc2)cc1	·	·	·	39	–	–	–
Cc1ccc(C(C)C)c(OCc2ccc(C(=O)N/N=C/c3ccc(O)cc3O)cc2)c1	–	–	–	42	–	–	26
O=C(COC(=O)c1ccc(Cl)c(S(=O)(=O)N2CCCCC2)c1)NCC1CCCCC1	–	–	–	–	–	–	·
CN(C)C(CNC(=O)c1cccs1)c1ccco1 (stereo unspecified)	–	–	–	–	–	–	·
COc1ccc(/C=C/C(=O)OCC(=O)N(C)CC(=O)Nc2ccc(C)cc2)c(OC)c1	–	·	·	–	–	–	·
Nc1ccc(N(CCO)CCO)cc1	–	–	–	37.6	–	–	–
SMILES	pPAFAH inh	LYPLA2 inh	LYPLA1 inh	PAFAH1B3 inh	PAFAH2 inh	PAFAH1B2 FP inh	PAFAH1B3 conf FP
C[C@@H]1CN([C@@H](C)CO)C(=O)Cc2cc(NS(=O)(=O)c3cn(C)cn3)ccc2O[C@@H]1CN(C)C(=O)Nc1ccccc1	–	·	·	26.2	–	–	–
COc1ccc(/C=N/NC(=O)c2cc(O)c(O)c(O)c2)cc1Cn1cc([N+](=O)[O-])cn1	·	·	·	39	–	–	–
CC(NC1=CC(=O)c2cccnc2C1=O)C(O)c1ccccc1 (stereo unspecified)	·	·	·	56	–	–	43
O=C(Nc1ccc(N2CCN(C(=O)c3ccccc3)CC2)cc1)c1cccnc1	–	–	–	–	–	–	·
CCc1ccc(S(=O)(=O)Nc2cc(SCC(=O)O)c(O)c3ccccc23)cc1	–	–	–	27.8	–	–	–
O=C1OC2CCC1(c1ccccc1)C2 (stereo unspecified)	–	–	–	–	–	–	·
COCCCNC(=O)c1ccc(CS(=O)(=O)c2ccc(Br)cc2)o1	–	–	–	29	–	–	–
Nc1nc(NCc2ccco2)nn1-c1ccccc1	–	–	–	26	–	–	–
CC(=O)N(Cc1ccc(F)cc1)C1=C(NCc2ccccc2)C(=O)c2ccccc2C1=O	·	·	·	42.2	–	–	–
CCOc1ccc(C(=O)NC(=S)N2CCN(c3ccc(C(F)(F)F)cc3[N+](=O)[O-])CC2)cc1	–	–	–	–	–	–	·
Cc1sc2ncnc(SCC(=O)c3ccc(O)cc3O)c2c1C	–	–	–	–	–	–	·
O=C(Nc1ccc(N2CCN(C(=O)c3ccco3)CC2)cc1)c1ccccc1F	–	–	–	–	–	–	·
O=C1C(=O)c2c(ccc3ccccc23)-c2ccccc21	·	·	·	56	–	–	–
COc1cc(C(=O)c2nccc3cc(OC)c(OC)cc23)c([N+](=O)[O-])cc1OC	–	–	–	40.5	–	–	–
Cc1cc(C)n2nc(SCCOc3ccccc3F)nc2n1	–	–	–	–	–	–	·
O=C(CCNC(=O)c1ccccc1)OCC(=O)c1cccc(Cl)c1	–	–	–	–	–	–	·
COc1ccc(COC(=O)N/N=C/c2cccs2)cc1	–	–	–	–	–	–	·
O=C(O)c1ccc(Nc2nc(-c3ccc([N+](=O)[O-])cc3)nc3ccccc23)cc1	·	·	·	26.2	–	–	–
CCN(CC)S(=O)(=O)c1ccc2c(c1)N(CC(=O)N1CCC(C(N)=O)CC1)C(=O)CO2	–	–	–	–	–	–	·
CCCCOc1ccc(/C=N/NC(=O)c2csc(C)c2C)cc1	–	–	–	–	–	–	·
COc1ccc(/C=C/C(=O)NC(=S)Nc2cc([N+](=O)[O-])ccc2O)cc1OC	–	–	–	35.0	–	–	31.1
CCN(CC)c1ccc(/C=N/NC(=O)c2ccc3nc[nH]c3c2)c(O)c1	–	–	–	26	–	–	–
Nc1ccc2nn(-c3ccc(F)cc3)nc2c1	–	–	–	28	–	–	–
O=C1c2cccc3c([N+](=O)[O-])ccc(c23)C(=O)N1c1ccccn1	–	–	–	29	–	–	39
O=C(NC12CC3CC(CC(C3)C1)C2)c1cccnc1	–	–	–	–	–	–	·
CCn1c(N)c(C(=O)NCC2CCCO2)sc1=S (stereo unspecified)	–	–	–	–	–	–	·
